# An excerpt weighted towards active compounds, which were near 19% of everything screened.
# KB-V1 cytotox: qHTS assay for MDR1-selective chemotherapeutics: Primary screen using the drug-selected MDR subline cells KB-V1 | KB-V1 MDR cells viability, CellTiter-Glo, 72 h | Potency, µM (titrated, usually from 46.1 µM), actives largely listed as cytotoxic | 3.4% of 400,000 active; further: nearly all actives have a fitted effect of over 60% in size
#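 Cytotoxicity via CellTiter-Glo luminescence after 72 h compound exposure at 37 degrees C. Cells: drug-selected KB-V1 line, DMEM phenol-red free plus 10% FBS. Compounds tested at multiple concentrations; normalized data fitted to concentration-effect curves.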
# KB-3-1 cytotox: qHTS assay for MDR1-selective chemotherapeutics: Primary screen using the parental adenocarcinoma cell KB-3-1. KB-3-1 viability, CellTiter-Glo ATP luminescence, 72 h. Potency, µM (top dose mostly 46.1 µM), actives largely listed as cytotoxic. AID 1347075, 2019. 1.4% of 400,000 active; further: nearly all actives have a fitted effect of over 60% in size
#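 Multi-concentration cytotoxicity screen in KB-3-1 cells grown in DMEM lacking phenol red with 10% FBS. After 72 h at 37 °C with compound, ATP-dependent luminescence was recorded.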
# TDP1 cell CPT: qHTS for Inhibitors of human tyrosyl-DNA phosphodiesterase 1 (TDP1): qHTS in cells in presence of CPT. chicken DT40 Tdp1-/-;hTDP1 cells + 20 nM CPT, ATP luminescence, 48 h. Potency, µM (doses to about 46.2 µM), without a hit: at the top dose activity change, negative = growth inhibition, actives largely listed as inhibitors. 12% of 420,000 active; further: nearly all actives have a fitted effect of over 55% in size
#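 Cell growth measured by CellTiter-Glo luminescence after a minimum 48 h, 37 C compound exposure with 20 nM CPT in Tdp1-knockout DT40 cells stably expressing hTDP1, seeded 400/well; qHTS titration format.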
# HT1080-NT tox: qHTS for induction of synthetic lethality in tumor cells producing 2HG: qHTS for the HT-1080-NT fibrosarcoma cell line; 1.6% of 360,000 active; Potency, µM (highest dose often 46.1 µM), for the others: top-dose activity, negative = less viability, most hits filed as cytotoxic; HT-1080-NT fibrosarcoma viability, CellTiter-Glo ATP luminescence, 48 h; AID 686970, 2013;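 further: NT is the 2HG producing partner of a matched IDH1 knockdown line; 0% = DMSO-treated cells and -100% = media-only wells without cells; nearly all actives have a fitted effect of over 55% in size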
#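 A 48-hour cytotoxicity screen used HT-1080-NT cells plated 2 hours before compound delivery. ATP-based CellTiter-Glo luminescence measured viability, normalized to DMSO and no-cell controls.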
# TDP1 cell noCPT: qHTS for Inhibitors of human tyrosyl-DNA phosphodiesterase 1 (TDP1): qHTS in cells in absence of CPT. Potency, µM (highest dose often 46.2 µM), for inactives: at the top dose activity change, negative = growth inhibition, hits mostly inhibitors. 15% of 420,000 active. DT40 Tdp1-/- hTDP1 cells, no CPT, ATP luminescence, 48 h; further: nearly all actives have a fitted effect of over 55% in size
#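 DT40 Tdp1-/-;hTDP1 cells, no CPT (DMSO vehicle only), 400 cells/well; compounds pin-transferred; ≥48 hr, 37 °C; CellTiter-Glo 30 min RT dark, luminescence read.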
# HT1080 IDH1KD tx: qHTS for induction of synthetic lethality in tumor cells producing 2HG: qHTS for the HT-1080-IDH1KD cell line; HT-1080 IDH1 knockdown viability, ATP luminescence, 48 h; 2% of 360,000 active; Potency, µM (titrated, usually from 46.1 µM), inactives show top-dose activity, negative = toxicity, actives largely listed as cytotoxic; AID 686971, 2013;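 further: 0% = DMSO wells and -100% = cell-free medium wells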
#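 CellTiter-Glo luminescence after 48 h compound exposure at 37 degrees C of IDH1-knockdown HT-1080 cells in 5% FBS RPMI. %Activity scaled between DMSO wells and cell-free media wells, with curves fitted and assigned curve classes.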
# Starred values were filed as active, the others as inactive; i = inactive; ? = inconclusive; · = no result given; [ ] = remark or other dose. The call rests on the fitted dose curve; in most records, active means well fitted curve in the direction sought with a large enough effect; inconclusive means small, poorly fitted or top-dose-only effect, or another doubt; inactive means no such curve, though single readings can be large; an effect the other way counts as inactive or inconclusive. Unless noted, on the % scale 0 is the no-effect control and ±100 the full control effect; potency means the concentration at half of the fitted maximal effect.
SMILES,KB-V1 cytotox,KB-3-1 cytotox,TDP1 cell CPT,HT1080-NT tox,TDP1 cell noCPT,HT1080 IDH1KD tx
Cc1c(Cn2ccnc2)c2ccccc2n1CCC(=O)O,·,·,-3%,·,-9%,·
O=C(CCNC(=O)C1CCN(S(=O)(=O)c2ccccc2)CC1)NCCc1cccc(F)c1,?,i,?,1%,26µM*,0%
Cc1nc2nc(C)c(CCC(=O)N3CCN(c4ccccn4)CC3)c(C)n2n1,?,?,0%,-3%[9.24 µM],-20%,5%
Cc1cc(OC(C)C(=O)Nc2cccc(-c3nc4ccccc4o3)c2)cc(C)c1Cl (configuration not stated),?,i,?,·,16µM*,·
CCOc1cccc(/C=N/NC(=O)c2cc(-c3cccn3C)n[nH]2)c1O,?,?,5.8µM*,-23%,9.2µM*,?
COc1ccc(CCn2c(=N)c(C(=O)NCC3CCCO3)cc3c(=O)n4ccccc4nc32)cc1OC (configuration not stated),i,i,7.3µM*,-19%,2.9µM*,-4%
COc1ccc(-c2cc3nc(C)c(CCC(=O)N4CCN(c5cccc(Cl)c5)CC4)c(C)n3n2)c(OC)c1,i,i,2.6µM*,·,5.8µM*,·
O=C(Cc1ccc(S(=O)(=O)N2CCOCC2)s1)N1CCN(S(=O)(=O)c2cccc(F)c2)CC1,i,i,?,0%,-10%,-4%
Cc1ccc(CNC(=O)CSCc2ccccc2)cc1,i,i,4%,3%,-4%,7%
COc1cccc(CNC(=O)C2CCN(S(=O)(=O)N3CCC(C)CC3)CC2)c1,i,i,?,20%,?,6%
Cc1cccc(NC(=O)COc2cccc3c(=O)n(C)ccc23)c1C,i,i,23µM*,·,18µM*,·
NC(=O)c1nsc(C(=O)N(c2ccc3c(c2)OCO3)C(C(=O)NCC2CCCO2)c2ccc(F)cc2)c1N (configuration not stated),i,i,-13%,10%,?,11%
CC(C)CC(=O)N1CCN(Cc2ccc(Cl)cc2)CC1,i,i,-3%,7%,?,15%
O=S(=O)(c1ccccc1)N1CCN(C(=S)NCc2ccccc2)CC1,?,i,-8%,2%,?,-8%
Cc1ccc(C(=O)Nc2cccc(C(F)(F)F)c2)cc1NC(=O)c1nccn1C,?,i,2%,8%,3%,-2%
O=C(CSc1nc2ccc(Nc3nc(N4CCCC4)nc(N4CCCC4)n3)cc2s1)NCc1ccco1,i,i,5.8µM*,-6%,6.5µM*,-2%
CC(=O)c1ccccc1-c1ccc2c(c1)CC(CNC(=O)C[C@@H]1C[C@@H](C)NC(=S)N1)O2 (some centres not stated),·,·,-8%[9.04 µM],·,-7%,·
Cc1ccc(S(=O)(=O)C(CNC(=O)C(=O)NCCc2ccc(Cl)cc2)c2cccs2)cc1 (configuration not stated),i,i,?,·,?,·
CCc1ccc(-n2nc3cc(C)c(NC(=O)c4ccccc4C)cc3n2)cc1,·,·,?,·,8.2µM*,·
Cc1ccc(C)c(S(=O)(=O)N2CCCC2CNC(=O)C(=O)NC2CCCC2)c1 (configuration not stated),i,i,-8%,5%,-32%,5%
COC(=O)N/N=C/c1cn(Cc2ccc(F)cc2)c2ccccc12,i,i,-28%,-5%,?,-14%
O=[N+]([O-])c1ccc(NC(=S)NCc2ccncc2)cc1,?,i,-20%,-21%,?,-6%
O=C(NCCc1ccccc1)C1=CCN(S(=O)(=O)c2ccccc2)CC1,i,i,-20%,-5%,0%,-1%
CC(C)(C)n1[nH]c2c3c(ccc2c1=O)C(=O)c1ccccc1C3=O,?,?,8.2µM*,?,7.3µM*,?
COc1ccc(N2CCN(c3nc(NCCc4ccc(OC)c(OC)c4)nc(OC)n3)CC2)cc1,i,i,6.5µM*,?,4.6µM*,?
SMILES,KB-V1 cytotox,KB-3-1 cytotox,TDP1 cell CPT,HT1080-NT tox,TDP1 cell noCPT,HT1080 IDH1KD tx
O=C(NCC1CCCO1)c1ccc(COc2ccc(Br)cc2)cc1 (configuration not stated),?,i,29µM*,?,23µM*,-28%
CC(=O)N(c1ccccc1)c1nc(/C=C/C(=O)O)cs1,i,i,-19%,11%,-13%,23%
Cc1nc2c(-c3ccccc3)c(C)nn2c(C)c1CCC(=O)NCc1ccccc1Cl,i,i,-21%,·,?,·
Oc1ccc(/C(Cc2ccccn2)=N\Nc2ccccc2)c(O)c1,?,i,?,?,?,9.2µM*
Cc1ccc(CS(=O)(=O)Cc2ccc(C(=O)NCc3ccco3)o2)cc1,?,i,-24%,-2%,-21%,-6%
COc1ccc(S(=O)(=O)c2cn(Cc3ccccc3)c3cc(N4CCCC4)c(F)cc3c2=O)cc1,i,i,?,·,5.2µM*,·
CCOc1ccc(Nc2nc3c(c(=O)[nH]2)CCCC3)cc1,18µM*,i,-1%,17%,-21%,12%
CC(C)=CCC/C(C)=C/CNC(=O)C[C@H]1C[C@H](C(=O)N(C(C)C)C(C)C)[C@@]2(C)c3[nH]c4cc(CCC(=O)N(C)C)ccc4c3CCN2C1=O,i,i,10µM*,?,9.2µM*,?
